According to PubChem BioAssay:
A number with no mark means an inactive call.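 The calls were made as follows, unless noted: active = compounds killing one labelled cell type while sparing the other, by normalised counts and ratio limits, not self-fluorescent; inactive = the rest.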

Experiment: modulation of C. elegans fzo-1 (AID 1259413; call rule not given here;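 also: fzo-1 mutant C. elegans worms in liquid wells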)
Settings: C. elegans fzo-1 modulator screen, mean read-out; hits give high values

Structure (SMILES) | mean signal
O=c1[nH]cc(F)c(=O)[nH]1 | 262
CCc1nc(N)nc(N)c1-c1ccc(Cl)cc1 | 234
CCc1cccc2c3c([nH]c12)C(CC)(CC(=O)O)OCC3 (stereo not drawn) | 230
Nc1ncn([C@@H]2O[C@H](CO)[C@@H](O)[C@H]2O)c(=O)n1 | 231
Cc1ccccc1C(OCCN(C)C)c1ccccc1 (stereo not drawn) | 231
Cc1ccc(C)c(OCCCC(C)(C)C(=O)O)c1 | 239
NC(=O)c1cnccn1 | 263
CCCCCCNC(=O)n1cc(F)c(=O)[nH]c1=O | 292
COC1=CC(=O)C[C@@H](C)[C@]12Oc1c(Cl)c(OC)cc(OC)c1C2=O | 231
Cc1ncc([N+](=O)[O-])n1CC(C)O (stereo not drawn) | 281
N[C@@H](C(=O)N[C@@H]1C(=O)N2C(C(=O)O)=C(Cl)CS[C@H]12)c1ccccc1 | 277
CO[C@@]1(NC(=O)Cc2cccs2)C(=O)N2C(C(=O)O)=C(COC(N)=O)CS[C@@H]21 | 248
OCCN1CCN(CCCN2c3ccccc3Sc3ccc(C(F)(F)F)cc32)CC1 | 243
CN(C)CCOC(c1ccc(Cl)cc1)c1ccccn1 (stereo not drawn) | 244
Cc1onc(-c2c(Cl)cccc2Cl)c1C(=O)N[C@@H]1C(=O)N2[C@@H]1SC(C)(C)[C@@H]2C(=O)O | 230
COc1cc2nc(N(C)CCCNC(=O)C3CCCO3)nc(N)c2cc1OC (stereo not drawn) | 257
NS(=O)(=O)c1cc(C2(O)NC(=O)c3ccccc32)ccc1Cl (stereo not drawn) | 251
CN(C)CCc1c[nH]c2ccc(C[C@H]3COC(=O)N3)cc12 | 245
Cc1ccc(-c2cc(C(F)(F)F)nn2-c2ccc(S(N)(=O)=O)cc2)cc1 | 242
CN[C@H]1CC[C@@H](c2ccc(Cl)c(Cl)c2)c2ccccc21 | 250

Structure (SMILES) | mean signal
O=S(=O)(O)CCS | 248
C/C=C/C(=O)N(CC)c1ccccc1C | 254
COc1ccc(OC)c(C(O)CNC(=O)CN)c1 (stereo not drawn) | 239
Cn1cnc([N+](=O)[O-])c1Sc1ncnc2nc[nH]c12 | 260
c1ccc2[nH]c(-c3cscn3)nc2c1 | 278
CCCNCC(O)COc1ccccc1C(=O)CCc1ccccc1 (stereo not drawn) | 272
NC(=O)N1c2ccccc2CC(=O)c2ccccc21 | 241
Cc1cn([C@H]2C[C@H](N=[N+]=[N-])[C@@H](CO)O2)c(=O)[nH]c1=O | 236
CN(CCOc1ccc(CC2SC(=O)NC2=O)cc1)c1ccccn1 (stereo not drawn) | 290
COc1ccccc1OCC(O)COC(N)=O (stereo not drawn) | 264
OC(CCN1CCCC1)(c1ccccc1)C1CCCCC1 (stereo not drawn) | 232
O=C1C(CCS(=O)c2ccccc2)C(=O)N(c2ccccc2)N1c1ccccc1 (stereo not drawn) | 224
COC(=O)Nc1nc2ccc(C(=O)c3ccccc3)cc2[nH]1 | 274
CCn1cc(C(=O)O)c(=O)c2cc(F)c(N3CCN(C)CC3)cc21 | 261
CN1CCCC(n2nc(Cc3ccc(Cl)cc3)c3ccccc3c2=O)CC1 (stereo not drawn) | 269
NCc1ccc(S(N)(=O)=O)cc1 | 250
Clc1ccc2c(c1)C(N1CCNCC1)=Nc1ccccc1O2 | 211
CC(C)(C)NCC(O)COc1cccc2c1C[C@H](O)[C@H](O)C2 (stereo partly drawn) | 269
NS(=O)(=O)c1cc2c(cc1Cl)NC=NS2(=O)=O | 245

Experiment: EMT-state selective cytotoxicity in co-culture – imaging, PC-3E GFP, TEM4-18 mCherry, primary screen (AID 1345086);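 also: normalised mesenchymal count divided by normalised epithelial count so high means epithelial killing; cells exposed to compound for 72 h before imaging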
Settings: PC-3E GFP / TEM4-18 mCherry co-culture, imaging cell counts; at 1 µM; actives lie on both sides; counts scaled to control wells, 1 = unselective

Structure (SMILES) | red/green cell ratio (normalised)
O=c1[nH]cc(F)c(=O)[nH]1 | 0.94
CCc1nc(N)nc(N)c1-c1ccc(Cl)cc1 | 0.84
CCc1cccc2c3c([nH]c12)C(CC)(CC(=O)O)OCC3 (stereo not drawn) | 1.13
Nc1ncn([C@@H]2O[C@H](CO)[C@@H](O)[C@H]2O)c(=O)n1 | 0.99
Cc1ccccc1C(OCCN(C)C)c1ccccc1 (stereo not drawn) | 1.09
Cc1ccc(C)c(OCCCC(C)(C)C(=O)O)c1 | 1.25
NC(=O)c1cnccn1 | 1.13
CCCCCCNC(=O)n1cc(F)c(=O)[nH]c1=O | 0.85
COC1=CC(=O)C[C@@H](C)[C@]12Oc1c(Cl)c(OC)cc(OC)c1C2=O | 0.76
Cc1ncc([N+](=O)[O-])n1CC(C)O (stereo not drawn) | 0.83
N[C@@H](C(=O)N[C@@H]1C(=O)N2C(C(=O)O)=C(Cl)CS[C@H]12)c1ccccc1 | 1.23
CO[C@@]1(NC(=O)Cc2cccs2)C(=O)N2C(C(=O)O)=C(COC(N)=O)CS[C@@H]21 | 1.1
OCCN1CCN(CCCN2c3ccccc3Sc3ccc(C(F)(F)F)cc32)CC1 | 1.23
CN(C)CCOC(c1ccc(Cl)cc1)c1ccccn1 (stereo not drawn) | 1.11
Cc1onc(-c2c(Cl)cccc2Cl)c1C(=O)N[C@@H]1C(=O)N2[C@@H]1SC(C)(C)[C@@H]2C(=O)O | 1.32
COc1cc2nc(N(C)CCCNC(=O)C3CCCO3)nc(N)c2cc1OC (stereo not drawn) | 0.93
NS(=O)(=O)c1cc(C2(O)NC(=O)c3ccccc32)ccc1Cl (stereo not drawn) | 1.08
CN(C)CCc1c[nH]c2ccc(C[C@H]3COC(=O)N3)cc12 | 0.98
Cc1ccc(-c2cc(C(F)(F)F)nn2-c2ccc(S(N)(=O)=O)cc2)cc1 | 1.22
CN[C@H]1CC[C@@H](c2ccc(Cl)c(Cl)c2)c2ccccc21 | 1.12

Structure (SMILES) | red/green cell ratio (normalised)
O=S(=O)(O)CCS | 1
C/C=C/C(=O)N(CC)c1ccccc1C | 1.1
COc1ccc(OC)c(C(O)CNC(=O)CN)c1 (stereo not drawn) | 1.18
Cn1cnc([N+](=O)[O-])c1Sc1ncnc2nc[nH]c12 | 0.98
c1ccc2[nH]c(-c3cscn3)nc2c1 | 1.18
CCCNCC(O)COc1ccccc1C(=O)CCc1ccccc1 (stereo not drawn) | 1.04
NC(=O)N1c2ccccc2CC(=O)c2ccccc21 | 1.05
Cc1cn([C@H]2C[C@H](N=[N+]=[N-])[C@@H](CO)O2)c(=O)[nH]c1=O | 1.03
CN(CCOc1ccc(CC2SC(=O)NC2=O)cc1)c1ccccn1 (stereo not drawn) | 0.92
COc1ccccc1OCC(O)COC(N)=O (stereo not drawn) | 0.97
OC(CCN1CCCC1)(c1ccccc1)C1CCCCC1 (stereo not drawn) | 1.05
O=C1C(CCS(=O)c2ccccc2)C(=O)N(c2ccccc2)N1c1ccccc1 (stereo not drawn) | 1.33
COC(=O)Nc1nc2ccc(C(=O)c3ccccc3)cc2[nH]1 | 1.27
CCn1cc(C(=O)O)c(=O)c2cc(F)c(N3CCN(C)CC3)cc21 | 1.22
CN1CCCC(n2nc(Cc3ccc(Cl)cc3)c3ccccc3c2=O)CC1 (stereo not drawn) | 0.89
NCc1ccc(S(N)(=O)=O)cc1 | 1
Clc1ccc2c(c1)C(N1CCNCC1)=Nc1ccccc1O2 | 1.17
CC(C)(C)NCC(O)COc1cccc2c1C[C@H](O)[C@H](O)C2 (stereo partly drawn) | 1.06
NS(=O)(=O)c1cc2c(cc1Cl)NC=NS2(=O)=O | 1.16
